Screening results as filed in PubChem.
Shown are actives, neighbours in structure and some others; about 2.4% of the full set was active somewhere.
miR122 inh = miR-122 inhibition in Huh7 cells; Huh7 miR-122 Renilla luciferase sensor, 48 h; neutral wells = 0, positive control = 100; activation (reporter increase), % at 12.5 µM; actives 0.3% (n = 340,000);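 active = mean replicate activation score at least 90 and every replicate individually at or above 90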;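 also: higher luciferase means less miR-122 activity so hits act as miR-122 inhibitors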
Wnt bcat act = activators of Wnt/beta-catenin signaling; actives 1.2% (n = 300,000); Wnt/beta-catenin reporter cell assay, activator, plate reader; activation, % at 9.35 µM; AID 743398; in the data active = activation above about 30%, passing the limit was not always enough
MITF TRPM1 HTS = MITF TRPM1 promoter activation in melanoma cells | SK-MEL-5 TRPM1-promoter luciferase, 24 h; % of positive control, neutral wells = 0 | actives 0.75% (n = 300,000) | activation, % at 12.5 µM;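 active = mean activation of at least 80% with every replicate also reaching 80%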
DYRK1A inh = Dyrk1A (rat) kinase inhibition | Q63470 | inhibition, % at 12.5 µM | actives 0.43% (n = 310,000) | ADP-Glo luminescence, NFATc1 peptide
NSD2 inh = inhibitors of human histone methyltransferase NSD2; inhibition, % at 12.5 µM; actives 0.54% (n = 310,000); NSD2 peptide methylation, AlphaScreen, 120 min; O96028; AID 743445
INS-1E GSIS act = primary screen for activators of insulin secretion dependent on glucose, INS-1E cells, GLuc reporter luminescence; AID 743287; activation, % at 16.6 µM; INS-1E GLuc reporter insulin secretion, 2-3 h; actives 0.61% (n = 370,000);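 active = lowest replicate activation of at least 40%, so every replicate reaches that level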
Of the large screens only hits and unclear results are named; the others gave an inactive call; [ ] = another dose, or the depositor's remark. Rule as the data show it, unless noted: active = inhibition above about 50%; inactive = the rest.

COc1cccc(NC(=O)NCc2ccccn2)c1	Wnt bcat act 37
Cc1ccc(-n2c(C)cc(C(=O)CSc3nnnn3C)c2C)cc1	Wnt bcat act 63 (no result: INS-1E GSIS act)
CN(C)CCCNC(=O)C[C@H]1CC[C@H]2[C@@H](COC[C@H](O)CN2S(=O)(=O)c2ccc(F)cc2)O1	none (no result: Wnt bcat act, MITF TRPM1 HTS, DYRK1A inh, NSD2 inh)
CC(C)NC1=C(Cl)C(=O)c2ccccc2C1=O	none (no result: Wnt bcat act, INS-1E GSIS act)
C[C@@H]1CN([C@@H](C)CO)C(=O)c2cc(NS(=O)(=O)c3ccccc3)ccc2O[C@@H]1CN(C)S(=O)(=O)c1ccc(F)cc1	none (no result: Wnt bcat act, MITF TRPM1 HTS, DYRK1A inh, NSD2 inh)
Cc1cc2c(=Cc3ccc(N(C)C)cc3)c3ccccc3n2[n+]1C	NSD2 inh 55 (no result: miR122 inh)
O=C(CCl)N(O)c1ccc(C=Cc2ccccc2)cc1	Wnt bcat act 39.7 (no result: INS-1E GSIS act)
CCOC(=O)N(C)[C@H]1C[C@H]2c3cc(-c4ccccc4C)ccc3CCN2C[C@H]1[C@H](C)O	none (no result: miR122 inh, MITF TRPM1 HTS, DYRK1A inh, NSD2 inh)
CCCCCCCCCCCCCCC(O)C[N+](C)(CCO)CCO (stereo not drawn)	INS-1E GSIS act 295 (no result: MITF TRPM1 HTS)
Cc1ccc(S(=O)(=O)Nc2cccc3c2O[C@@H](CN(C)Cc2ccc(Cl)c(Cl)c2)[C@H](C)CN([C@H](C)CO)C3=O)cc1	miR122 inh 110.4[16.7 µM] (no result: Wnt bcat act, MITF TRPM1 HTS, DYRK1A inh, NSD2 inh)
COc1ccccc1N/C(=N/S(=O)(=O)c1ccc(C)cc1)c1ccccc1	miR122 inh 135 (no result: INS-1E GSIS act)
CCCNC(=O)N1CC2(C1)CN(Cc1ccccc1)[C@@H](CO)c1[nH]c3cc(OC)ccc3c12	none (no result: miR122 inh, Wnt bcat act, MITF TRPM1 HTS, DYRK1A inh, NSD2 inh)
O=C(c1cccnc1)N1CC2(C1)[C@@H](c1ccccc1)[C@H](CO)N2C(=O)c1cccnc1	none (no result: miR122 inh, Wnt bcat act, MITF TRPM1 HTS, DYRK1A inh, NSD2 inh)
COc1ccc(CNC(=O)COC(=O)CCC(=O)c2cccs2)cc1	Wnt bcat act 39 (no result: NSD2 inh)
COc1ccc(C(=O)NC(=S)Nc2ccccc2F)cc1	Wnt bcat act 34 (no result: miR122 inh)
C[C@H]1CN([C@@H](C)CO)C(=O)c2cc(NC(=O)Cn3cnnn3)ccc2O[C@H]1CN(C)C	none (no result: Wnt bcat act, MITF TRPM1 HTS, DYRK1A inh, NSD2 inh)
Cc1noc(C)c1S(=O)(=O)Nc1ccc2c(c1)CC(=O)N([C@H](C)CO)C[C@H](C)[C@H](CN(C)C)O2	none (no result: Wnt bcat act, MITF TRPM1 HTS, DYRK1A inh, NSD2 inh)
Cc1ccc(C(=O)/C=C/c2ccccc2[N+](=O)[O-])cc1	Wnt bcat act 50
N#CCc1ccc(NC(=O)Nc2cccc(Cl)c2)cc1	MITF TRPM1 HTS 83 (no result: Wnt bcat act, INS-1E GSIS act)
COc1ccc(/C=C2\CCC(C3CCCC3)C2=O)cc1OC (stereo not drawn)	Wnt bcat act 33 (no result: miR122 inh)
COc1ccc(NC(=O)COC(=O)CCC(=O)c2cccs2)cc1OC	none
O=C(NCCc1cccs1)C1CC(c2ccc([N+](=O)[O-])cc2)=NO1 (stereo not drawn)	Wnt bcat act 34, MITF TRPM1 HTS 91 (no result: NSD2 inh)
Cc1c(NC(=O)/C(C#N)=C/c2c(Oc3ccccc3)nc3ccccn3c2=O)c(=O)n(-c2ccccc2)n1C	INS-1E GSIS act 45 (no result: miR122 inh, Wnt bcat act)
CC(O)CNCc1ccccc1C(F)(F)F (stereo not drawn)	Wnt bcat act 41
N/C(=N\OC(=O)c1ccc(Cl)cc1Cl)c1cccnc1	Wnt bcat act 32
Cc1cc(C)c(S(=O)(=O)NCCn2ccc3ccccc32)c(C)c1	miR122 inh 126 (no result: MITF TRPM1 HTS, NSD2 inh, INS-1E GSIS act)
CS(=O)(=O)c1ncc(Cl)c(C(=O)Nc2ccc(OC(F)F)cc2)n1	INS-1E GSIS act 59 (no result: miR122 inh, Wnt bcat act, MITF TRPM1 HTS)
COc1ccc(NC(=O)CCCn2c(=O)oc3ccccc32)cc1Cl	MITF TRPM1 HTS 154 (no result: miR122 inh)
CCc1ccccc1NC(=O)COc1ccc2c(c1)OCO2	none (no result: miR122 inh)
Cc1cccc(/N=C/c2sc3ccccc3c2O)n1	Wnt bcat act 46.0
COc1cccc(/C=C(\C(=O)O)c2ccccc2)c1	none (no result: INS-1E GSIS act)
COc1ccc(CNC(=O)C[C@@H]2C[C@@H]3c4cc(NS(C)(=O)=O)ccc4O[C@@H]3[C@@H](CO)O2)cc1	none (no result: Wnt bcat act, MITF TRPM1 HTS, DYRK1A inh, NSD2 inh)
Cc1ccc(S(=O)(=O)Nc2cccc3c2O[C@@H](CN(C)C(=O)Nc2c(C)noc2C)[C@H](C)CN([C@H](C)CO)C3=O)cc1	none (no result: Wnt bcat act, MITF TRPM1 HTS, DYRK1A inh, NSD2 inh)
O=C(Nc1cccnc1Cl)c1cc2ccccc2o1	Wnt bcat act 49.0 (no result: miR122 inh)
COc1ccccc1-c1ccc2n(c1=O)C[C@H]1[C@H](CO)[C@@H](C(=O)Nc3nccs3)N(CC3CC3)[C@@H]21	none (no result: Wnt bcat act, MITF TRPM1 HTS, DYRK1A inh, NSD2 inh)
CC(C)NC(=O)N(C)C[C@@H]1Oc2ccc(NS(=O)(=O)c3ccccc3)cc2CC(=O)N([C@@H](C)CO)C[C@H]1C	none (no result: Wnt bcat act, MITF TRPM1 HTS, DYRK1A inh, NSD2 inh)
